Molecules are shown by their SMILES.

The experiment in a line: High-throughput drug toxicity screening in the BPDCN cell line Gen2.2 (AID 1224824).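 Note: cells exposed to compounds for 48 h before reading.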 The note with it: Gen2.2 BPDCN cells; at 45.8 µM (top of the series) unless noted. The gist of the method: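 CellTiter-Glo luminescence read after 48 h compound exposure at 37 C defines viability; percent activity set with DMSO as 100% and bortezomib (9.2 uM final) as 0%. 500 exponentially growing cells per well, RPMI plus 10% FBS.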
As to `O=C(O)CCCCCC(=O)NN=C1CCCC1`, the cell viability, % of control (lower = more cytotoxic) was found to be 141%. On to `CC(C)(C)[N+]([O-])=Cc1ccc(S(=O)(=O)O)cc1S(=O)(=O)O`, for which the cell viability, % of control (lower = more cytotoxic) is 133%. For `C[C@@]12C[C@@]3(O)O[C@@H](O1)[C@]1(COC(=O)c4ccccc4)[C@@H]3C[C@@]12O[C@@H]1O[C@H](CO)[C@@H](O)[C@H](O)[C@@H]1O`, the cell viability, % of control (lower = more cytotoxic) came out at 109%. Consider `Cc1cncc2cccc(S(=O)(=O)N3CCCN(C(=O)CN)C[C@@H]3C)c12`, for which the cell viability, % of control (lower = more cytotoxic) is 35.1%. Turning to `O=C(O)C=Cc1ccc(Cn2ccnc2)cc1`, the cell viability, % of control (lower = more cytotoxic) stood at 243%. For `O=C(CN1C(=O)C2(CCCC2)NC[C@H]1c1cc(F)cc(F)c1)Nc1ccc2c(c1)C[C@@]1(C2)C(=O)Nc2ncccc21` the value was 124%. As for `CCN1CCN(C(=O)N[C@H](C(=O)N[C@@H]2C(=O)N3C(C(=O)O)=C(CSc4nnnn4C)CS[C@@H]23)c2ccc(O)cc2)C(=O)C1=O`, the cell viability, % of control (lower = more cytotoxic) came to 149% [at 15.3 µM]. As for `Cc1ccc(-n2[nH]c(C)c(N=Nc3cccc(-c4cccc(C(=O)O)c4)c3O)c2=O)cc1C`, the cell viability, % of control (lower = more cytotoxic) is 180%. Regarding `NC(=NCCCCCCN=C(N)N=C(N)Nc1ccc(Cl)cc1)N=C(N)Nc1ccc(Cl)cc1`, the cell viability, % of control (lower = more cytotoxic) stood at 6.22%. Take `C=C(C)[C@@H]1CC[C@]2(C)CC[C@]3(C)[C@H](CC[C@@H]4[C@@]5(C)CC[C@H](O)C(C)(C)[C@H]5CC[C@]43C)[C@@H]12`: the cell viability, % of control (lower = more cytotoxic) came out at 162%. On to `O=C1NC(O)CCN1[C@@H]1O[C@H](CO)[C@H](O)[C@H]1O` (stereo partly drawn), for which the cell viability, % of control (lower = more cytotoxic) is 105%. For the molecule `NS(=O)(=O)OC[C@@H]1C[C@@H](n2ccc3c(N[C@H]4CCc5ccccc54)ncnc32)C[C@H]1O`, the cell viability, % of control (lower = more cytotoxic) was 6.59%. Under `Cc1cc(-c2nnc3n2CCCCC3)c(C)n1-c1ccccc1` stands 229%; under `NC(=O)Nc1sc(-c2ccc(F)cc2)cc1C(N)=O`, 3.62%; under `C=C1CCC2[C@](C)(CO)C(O)CC[C@]2(C)C1CC=C1C(=O)OCC1O` (stereo partly drawn), 83.8% [at 92.2 µM]. For the molecule `CC[C@H]1OC(=O)[C@H](C)[C@@H](O[C@H]2C[C@@](C)(OC)[C@@H](O)[C@H](C)O2)[C@H](C)[C@@H](O[C@@H]2O[C@H](C)C[C@H](N(C)C)[C@@H]2O)[C@](C)(OC)C[C@@H](C)C(=O)[C@H](C)[C@@H](O)[C@]1(C)O`, the cell viability, % of control (lower = more cytotoxic) is 99.8%. On to `Cc1ccc2nc(NCCN)c3ncc(C)n3c2c1`, for which the cell viability, % of control (lower = more cytotoxic) was determined as 2.46%. As for `CCc1cc(C(C)=NOCc2ccc(C3CCCCC3)c(C(F)(F)F)c2)ccc1CN1CC(C(=O)O)C1`, the cell viability, % of control (lower = more cytotoxic) turned out to be 68%.

With `COc1cc(C(=O)NC2CCN(C)CC2)ccc1Nc1ncc2c(n1)N(C1CCCC1)CCC(=O)N2C(C)C`, the cell viability, % of control (lower = more cytotoxic) is 6.24%. Take `CC(C=CC=C(C)C=CC1=C(C)CCCC1(C)C)=CC=CC=C(C)C=CC=C(C)C=CC1=C(C)CCCC1(C)C`: the cell viability, % of control (lower = more cytotoxic) stood at 8%. As for `CCOC(=O)N1CCN([N+]([O-])=NOc2ccc([N+](=O)[O-])cc2C#N)CC1`, the cell viability, % of control (lower = more cytotoxic) is 17.2%. Regarding `C[C@H]1[C@@H](OC(=O)CCC(=O)O)O[C@@H]2O[C@@]3(C)CC[C@@H]4[C@H](C)CC[C@@H]1[C@@]24OO3`, the cell viability, % of control (lower = more cytotoxic) was 9.55%.

Consider `C[C@]12CCC(=O)C=C1[C@@H]1CC1[C@H]1[C@H]3[C@@H]4C[C@H]4[C@@]4(CCC(=O)O4)[C@@]3(C)CC[C@H]12` (stereo partly drawn), for which the cell viability, % of control (lower = more cytotoxic) is 75.3%. Under `COc1ccc(CCC(=O)c2c(O)cc(O[C@@H]3O[C@H](CO)[C@@H](O)[C@H](O)[C@@H]3O[C@@H]3O[C@@H](C)[C@H](O)[C@@H](O)[C@@H]3O)cc2O)cc1O` stands 77%. On to `C[C@H](NCc1ccc(OCc2cccc(F)c2)cc1)C(N)=O`, for which the cell viability, % of control (lower = more cytotoxic) was found to be 13.6%. On to `CC(=O)[C@]1(O)Cc2c(O)c3c(c(O)c2[C@@H](O[C@H]2C[C@H](N)[C@@H](O)[C@H](C)O2)C1)C(=O)c1ccccc1C3=O`, for which the cell viability, % of control (lower = more cytotoxic) is 6.08%.

With `CC(C)(O)CC[C@@H](O)[C@](C)(O)[C@H]1CC[C@@]2(O)C3=CC(=O)[C@@H]4C[C@@H](O)[C@@H](O)C[C@]4(C)[C@@H]3CC[C@]12C`, the cell viability, % of control (lower = more cytotoxic) is 104%.

For the molecule `C[C@@H](NCc1cc2ccccc2[nH]1)c1cccc2ccccc12`, the cell viability, % of control (lower = more cytotoxic) was found to be 171%. Turning to `CC(C=CC1=C(C)CCCC1(C)C)=CC=CC(C)=CC(=O)Nc1ccc(O)cc1`, the cell viability, % of control (lower = more cytotoxic) was 5.64% [at 92.2 µM].

With `CC(C)C[C@H](NC(=O)CNC(=O)c1cc(Cl)ccc1Cl)B1OC(=O)CC(CC(=O)O)(C(=O)O)O1` (stereo partly drawn), the cell viability, % of control (lower = more cytotoxic) was determined as 4.85%. With `Cc1cn([C@@H]2O[C@H](CO)[C@@H](O)[C@H]2F)c(=O)[nH]c1=O`, the cell viability, % of control (lower = more cytotoxic) was determined as 189%. Under `c1cncc(CN2CCC(n3ncc4c(N5CCOCC5)nc(-c5ccc6[nH]ccc6c5)nc43)CC2)c1` stands 12.4%; under `O=C(c1ccc(F)cc1)N1CCC[C@H](c2nc(-c3ccc(F)cc3)no2)C1`, 93.8%.

(Values after PubChem BioAssay (NCATS).)
